Measurements as given in PubChem BioAssay.
Activity calls are given as the source filed them.

Experiments:
[1] = small molecules captured by biotinylated probe aFSTL3 – biochemical, small-molecule microarray, fluorescence 635/667, stem cell growth factor project, primary screen (AID 1064); details: higher = more signal;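 also: measures binding of the biotinylated anti-FSTL3 antibody to printed compounds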
[2] = binders from COS7 lysate, DM2A8 probe, primary screen, torsin A project, cell lysate, small-molecule microarray, fluorescence 635/667 (AID 1065); details: higher = more signal, COS7 lysate expressing mutant human TOR1A
[3] = small molecules captured by biotinylated probe aFGF2 – biochemical, small-molecule microarray, fluorescence 635/667, stem cell growth factor project, primary screen (AID 1067); details: higher = more signal;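 also: measures binding of biotinylated aFGF2 protein to printed compounds on slides; z-score merges feature fluorescence and signal-to-noise across triplicate slides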
[4] = small molecules captured by biotinylated probe aFGF10 – biochemical, small-molecule microarray, fluorescence 635/667, stem cell growth factor project, primary screen (AID 1071); details: higher = more signal;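 also: score merges 667 nm spot intensity and signal to noise from triplicate slides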
[5] = target: Neurogenic locus notch homolog protein 2 (Homo sapiens) (UniProt Q04721); experiment: small molecules binding Notch2 protein – biochemical, small-molecule microarray, 635 nm fluorescence, stem cell growth factors, primary screen (AID 1073); details: higher = more signal
[6] = target: Pro-neuregulin-1, membrane-bound isoform (Homo sapiens) (UniProt Q02297); experiment: small molecules binding neuregulin-1 protein – biochemical, small-molecule microarray, fluorescence 635/667, psychiatric disease protein project, primary screen (AID 1075); details: NRG1 binding, 635 nm fluorescence, higher = more signal;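 also: score combines 667 nm spot fluorescence with signal to noise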
[7] = system: Neuregulin-1 EGF-like domain; experiment: small molecules binding NRG1 EGF domain – biochemical, small-molecule microarray, 635 nm fluorescence, primary screen (AID 1081); details: higher = more signal;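 also: binding of the protein to compounds printed on small-molecule microarray slides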
[8] = FRG1 expression reporter modulators in myotubes – cell-based, C2C12 myotubes, firefly/Renilla luciferase, luminescence, FRG1 inhibition for FSHD, primary screen (AID 1084); details: FRG1 promoter luciferase, higher = more signal, called active from +8 up or from −8 down
[9] = small molecules captured by biotinylated probe aFST – biochemical, small-molecule microarray, fluorescence 635/667, stem cell growth factor project, primary screen (AID 1086); details: higher = more signal;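 also: score merges 667 nm fluorescence with signal-to-noise of each printed compound spot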
[10] = binders of probe aHhip on microarray, primary screen, stem cell growth factor project, biochemical, small-molecule microarray, fluorescence 635/667 (AID 1087); details: higher = more signal;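 also: score merges spot fluorescence at 667nm with spot signal to noise ratio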
[11] = system: PRMT1 (protein arginine N-methyltransferase 1); experiment: small molecules binding arginine methyltransferase PRMT1 – biochemical, small-molecule microarray, 635 nm fluorescence, primary screen (AID 1088); details: higher = more signal;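 also: binding of Prmt1 protein to compounds spotted on small-molecule microarray slides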
[12] = growth effects on S. cerevisiae YJM789 – YJM789 clinical isolate, OD600, 24 h, basal, primary screen (AID 1089); details: higher = more signal, called active from +8 up or from −8 down;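 also: growth of clinical yeast isolate S. cerevisiae YJM 789 seeded 1000 cells per well; test concentration not given here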
[13] = S. pombe growth modifiers, basal conditions – strain 972, OD600, 24 h, no modulator, primary screen (AID 1090);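 also: basal condition with compound alone and no growth modifier present; test concentration not given here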; details: S. pombe 972 growth, higher = more signal, called active from +8 up or from −8 down
[14] = budding yeast growth modifiers under rapamycin – strain BY4716, OD600, 96 h, primary screen (AID 1091); also: test concentration not given here; details: S. cerevisiae BY4716 + rapamycin, higher = more signal, called active from +8 up or from −8 down
[15] = target: Torsin-1A-interacting protein 2 (Homo sapiens) (UniProt Q8NFQ8); experiment: small molecules binding lysate-expressed LULL1 – cell lysate, human LULL1 lysate, 635/667 nm fluorescence, primary screen (AID 1092); details: small-molecule microarray, hLULL1 lysate binding, 635 nm fluorescence; higher = more signal;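 also: probe is lysate of COS7 cells overexpressing human LULL1; score merges per-feature 667 nm fluorescence with signal-to-noise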
[16] = optical density change of DRC41 E. coli – strain DRC41, OD650, 24 h, E. coli filamentation project, primary screen (AID 1093);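 also: MC1000 strain lacking acrAB efflux and sulA so SOS filamentation is blocked; test concentration not given here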; details: E. coli DRC41 growth, higher = more signal, called active from +8 up or from −8 down
[17] = probe aLefty2 binding to arrayed compounds – biochemical, biotinylated probe, 635/667 nm fluorescence, primary screen (AID 1094); details: small-molecule microarray, higher = more signal;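 also: score merges spot fluorescence near 667 nm with spot signal-to-noise ratio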
[18] = system: Noggin (protein binding on small-molecule microarray); experiment: small molecules binding Noggin protein – biochemical, 635/667 nm fluorescence, primary screen (AID 1095); details: 635 nm fluorescence, higher = more signal;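 also: score merges 667 nm feature fluorescence with signal to noise over triplicate slides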
[19] = target: Neurogenic locus notch homolog protein 3 (Homo sapiens) (UniProt Q9UM47); experiment: small molecules binding NOTCH3 protein – biochemical, 635/667 nm fluorescence, primary screen (AID 1096); details: small-molecule microarray, 635 nm fluorescence, higher = more signal
[20] = probe aEGFR binding to arrayed compounds – biochemical, biotinylated probe, 635/667 nm fluorescence, primary screen (AID 1097); details: small-molecule microarray, higher = more signal;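 also: probe is a biotinylated anti-EGFR antibody binding compounds printed on slides; score combines fluorescence near 667 nm and signal to noise of each spot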

Sequence of Neurogenic locus notch homolog protein 2 (Homo sapiens) (Q04721 whole entry, looked up, canonical isoform): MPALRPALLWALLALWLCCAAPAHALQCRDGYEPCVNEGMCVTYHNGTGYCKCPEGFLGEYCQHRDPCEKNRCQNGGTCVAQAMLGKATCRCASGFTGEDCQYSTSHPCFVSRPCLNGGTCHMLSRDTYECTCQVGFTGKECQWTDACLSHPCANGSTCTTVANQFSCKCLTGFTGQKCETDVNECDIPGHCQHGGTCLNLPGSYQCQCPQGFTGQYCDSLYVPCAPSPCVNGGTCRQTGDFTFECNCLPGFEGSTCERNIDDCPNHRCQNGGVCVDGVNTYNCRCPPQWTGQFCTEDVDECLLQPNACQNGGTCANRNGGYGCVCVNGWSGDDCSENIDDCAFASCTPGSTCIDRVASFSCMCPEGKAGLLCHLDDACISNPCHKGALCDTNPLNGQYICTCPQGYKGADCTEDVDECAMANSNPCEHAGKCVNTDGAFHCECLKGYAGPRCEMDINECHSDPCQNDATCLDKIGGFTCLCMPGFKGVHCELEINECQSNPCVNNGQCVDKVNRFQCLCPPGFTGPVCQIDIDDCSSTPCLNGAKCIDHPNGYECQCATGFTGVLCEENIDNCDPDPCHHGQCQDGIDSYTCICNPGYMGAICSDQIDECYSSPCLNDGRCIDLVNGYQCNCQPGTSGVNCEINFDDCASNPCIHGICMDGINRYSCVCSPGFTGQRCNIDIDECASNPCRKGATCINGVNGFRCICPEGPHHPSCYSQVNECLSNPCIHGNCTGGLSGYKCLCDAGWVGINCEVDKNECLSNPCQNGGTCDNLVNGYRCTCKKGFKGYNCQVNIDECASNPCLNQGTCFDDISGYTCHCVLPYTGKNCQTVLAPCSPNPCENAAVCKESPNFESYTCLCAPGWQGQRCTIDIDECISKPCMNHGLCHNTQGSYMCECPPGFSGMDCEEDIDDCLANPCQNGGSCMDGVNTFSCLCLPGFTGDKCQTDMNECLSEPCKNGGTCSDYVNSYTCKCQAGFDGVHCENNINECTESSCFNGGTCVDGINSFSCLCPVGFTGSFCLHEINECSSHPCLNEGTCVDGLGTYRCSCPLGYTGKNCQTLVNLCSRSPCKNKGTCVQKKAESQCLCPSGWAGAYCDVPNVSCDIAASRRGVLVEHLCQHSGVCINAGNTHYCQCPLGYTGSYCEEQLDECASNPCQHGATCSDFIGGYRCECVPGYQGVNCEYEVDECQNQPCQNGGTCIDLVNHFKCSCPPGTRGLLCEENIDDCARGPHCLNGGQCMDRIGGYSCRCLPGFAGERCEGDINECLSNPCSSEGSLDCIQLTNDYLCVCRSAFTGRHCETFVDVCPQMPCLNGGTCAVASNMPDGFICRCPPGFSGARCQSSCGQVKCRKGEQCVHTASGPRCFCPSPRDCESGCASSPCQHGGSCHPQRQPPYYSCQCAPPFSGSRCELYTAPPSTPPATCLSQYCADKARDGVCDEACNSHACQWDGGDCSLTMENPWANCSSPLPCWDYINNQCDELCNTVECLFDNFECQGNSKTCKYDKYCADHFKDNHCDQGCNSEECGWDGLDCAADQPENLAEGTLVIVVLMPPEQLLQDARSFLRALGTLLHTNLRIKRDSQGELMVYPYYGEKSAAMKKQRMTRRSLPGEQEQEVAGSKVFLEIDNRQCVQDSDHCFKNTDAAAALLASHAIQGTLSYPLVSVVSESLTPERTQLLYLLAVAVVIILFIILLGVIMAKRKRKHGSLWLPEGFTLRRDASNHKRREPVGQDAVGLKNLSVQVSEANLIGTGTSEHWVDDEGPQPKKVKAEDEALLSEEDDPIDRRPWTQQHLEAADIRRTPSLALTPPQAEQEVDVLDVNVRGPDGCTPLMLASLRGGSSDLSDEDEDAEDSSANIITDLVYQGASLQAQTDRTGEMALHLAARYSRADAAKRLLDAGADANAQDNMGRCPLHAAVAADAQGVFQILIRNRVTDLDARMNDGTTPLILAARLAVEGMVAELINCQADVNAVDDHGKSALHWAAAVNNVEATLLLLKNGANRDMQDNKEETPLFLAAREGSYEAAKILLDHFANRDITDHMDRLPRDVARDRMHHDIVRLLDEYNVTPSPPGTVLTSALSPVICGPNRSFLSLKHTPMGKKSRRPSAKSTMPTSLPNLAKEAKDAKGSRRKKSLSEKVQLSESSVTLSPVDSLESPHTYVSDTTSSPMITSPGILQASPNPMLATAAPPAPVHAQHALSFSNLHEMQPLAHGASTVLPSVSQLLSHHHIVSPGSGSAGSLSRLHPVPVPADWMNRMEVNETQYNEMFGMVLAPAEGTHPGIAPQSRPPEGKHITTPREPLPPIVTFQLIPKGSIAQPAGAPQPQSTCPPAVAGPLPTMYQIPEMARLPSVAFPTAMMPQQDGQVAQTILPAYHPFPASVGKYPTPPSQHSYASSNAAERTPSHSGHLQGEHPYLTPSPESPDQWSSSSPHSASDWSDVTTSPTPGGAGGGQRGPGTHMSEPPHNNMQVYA
Sequence of Pro-neuregulin-1, membrane-bound isoform (Homo sapiens) (Q02297 whole entry, looked up, the tested form may be a part, canonical isoform): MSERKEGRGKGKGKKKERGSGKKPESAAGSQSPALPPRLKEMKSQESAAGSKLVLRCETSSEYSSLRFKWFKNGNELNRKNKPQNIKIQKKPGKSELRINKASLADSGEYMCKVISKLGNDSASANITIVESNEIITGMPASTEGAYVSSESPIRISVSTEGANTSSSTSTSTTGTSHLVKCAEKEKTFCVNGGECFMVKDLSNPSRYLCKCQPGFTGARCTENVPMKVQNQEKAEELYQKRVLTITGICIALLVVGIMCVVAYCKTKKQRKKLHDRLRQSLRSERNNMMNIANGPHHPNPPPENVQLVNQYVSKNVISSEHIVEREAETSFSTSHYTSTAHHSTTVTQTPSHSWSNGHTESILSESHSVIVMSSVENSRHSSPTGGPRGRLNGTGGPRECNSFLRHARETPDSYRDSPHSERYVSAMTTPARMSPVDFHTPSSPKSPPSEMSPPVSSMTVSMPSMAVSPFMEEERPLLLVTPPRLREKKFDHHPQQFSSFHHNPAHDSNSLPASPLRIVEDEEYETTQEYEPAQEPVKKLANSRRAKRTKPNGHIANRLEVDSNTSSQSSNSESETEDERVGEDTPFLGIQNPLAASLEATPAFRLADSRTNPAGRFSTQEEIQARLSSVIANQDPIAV
Sequence of Torsin-1A-interacting protein 2 (Homo sapiens) (Q8NFQ8 whole entry, looked up): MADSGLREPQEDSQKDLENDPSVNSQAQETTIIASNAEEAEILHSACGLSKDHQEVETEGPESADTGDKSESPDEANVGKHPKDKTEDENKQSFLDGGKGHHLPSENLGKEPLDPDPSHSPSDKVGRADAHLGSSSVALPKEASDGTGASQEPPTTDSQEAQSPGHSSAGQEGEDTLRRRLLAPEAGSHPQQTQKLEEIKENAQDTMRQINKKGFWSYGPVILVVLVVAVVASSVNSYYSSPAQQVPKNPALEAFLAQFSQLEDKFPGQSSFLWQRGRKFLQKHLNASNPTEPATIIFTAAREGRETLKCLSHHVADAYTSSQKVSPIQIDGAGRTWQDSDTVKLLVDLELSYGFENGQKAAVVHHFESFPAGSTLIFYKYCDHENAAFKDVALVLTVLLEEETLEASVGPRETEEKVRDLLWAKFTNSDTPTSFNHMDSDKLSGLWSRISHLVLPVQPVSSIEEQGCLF

Row | SMILES | composite z-score [1] | composite z-score [2] | composite z-score [3] | composite z-score [4] | composite z-score [5] | composite z-score [6] | composite z-score [7] | z-score [8] | composite z-score [9] | composite z-score [10] | composite z-score [11] | z-score [12] | z-score [13] | z-score [14] | composite z-score [15] | z-score [16] | composite z-score [17] | composite z-score [18] | composite z-score [19] | composite z-score [20]
1 | O=C1O[C@@H](c2ccccc2)[C@@H](c2ccccc2)N2[C@@H](c3ccc(OCCO)cc3)[C@]3(C(=O)Nc4ccccc43)[C@@H](C(=O)NC[C@H](O)c3ccccc3)[C@H]12 | -0.0164 | 0.0007 | -0.019 | -0.0455 | 1.27 | 1.24 | 1.26 | -2.2 (inactive) | 0.322 | -0.145 | 1.35 | 1.63 (inactive) | 1.59 (inactive) | 4.14 (inactive) | 2.44 | -0.46 (inactive) | 0.161 | 0.457 | 0.488 | 0.174
2 | COCCOC(=O)N1C(=O)[C@@]2(c3cc(C#CCCO)ccc31)[C@H](C(=O)N1CCc3cc(OC)c(OC)cc3C1)[C@H]1C(=O)O[C@H](c3ccccc3)[C@H](c3ccccc3)N1[C@@H]2c1ccc(O)cc1 | -0.239 | 0.761 | 0.0106 | 0.393 | 1.15 | 1.46 | 1.32 | 0.897 (inactive) | 0.239 | -0.0645 | 1.54 | 1.42 (inactive) | 0.0725 (inactive) | 1.8 (inactive) | 2.55 | 0.199 (inactive) | 0.0262 | 1.07 | 1.08 | -0.0191
3 | CN1C(=O)C2C=CC(C(O)c3ccccc3)N(Nc3ccccc3)C2C1=O (stereo not given) | 0.527 | -0.214 | 0.0444 | -1.06 | -0.0125 | 0.151 | 0.547 | 0.527 (inactive) | 0.261 | -0.301 | 0.47 | -0.124 (inactive) | 0.807 (inactive) | 0.646 (inactive) | 2.71 | -1.79 (inactive) | 0.0105 | -1.09 | -0.557 | -0.0828
4 | COc1ccc(C(=O)Nc2ccc(CN3C(=O)[C@@]4(O[C@@H](CCn5cc([C@H](O)c6ccccc6)nn5)[C@H]([Si](C)(C)c5ccc(OC)cc5)[C@H]4C)c4ccccc43)cc2)cc1 | -0.197 | 0.315 | 0.484 | -0.164 | -0.244 | 0.258 | 1.05 | -2.48 (inactive) | 0.217 | -0.0391 | 1.46 | 0.188 (inactive) | -0.807 (inactive) | 1.66 (inactive) | 1.11 | -0.351 (inactive) | -0.136 | 0.323 | 0.378 | -0.134
5 | COc1ccc(CCNC(=O)[C@@H]2c3ccccc3C(=O)N(C3Cc4ccccc4C3)[C@H]2c2ccc(CO)cc2)cc1 | 0.287 | -0.249 | 0.0628 | 0.219 | -0.395 | 1.49 | 1.05 | -1.06 (inactive) | -0.183 | 0.113 | 1.34 | 0.629 (inactive) | 0.0128 (inactive) | 0.332 (inactive) | 1.75 | -0.141 (inactive) | 0.0349 | -0.155 | -0.145 | -0.0624
6 | CC(C)c1ccc(NN2C(C(O)c3cc(C(F)(F)F)cc(C(F)(F)F)c3)C=CC3C(=O)N(c4ccccc4)C(=O)C32)cc1 (stereo not given) | 0.43 | -0.165 | -0.0165 | 0.13 | 1.24 | 1.69 | 1.28 | 0.0782 (inactive) | 0.273 | 0.213 | 0.353 | 0.89 (inactive) | 0.183 (inactive) | 3.38 (inactive) | 3.22 | -2.08 (inactive) | -0.0831 | -0.722 | 0.245 | -0.152
7 | C=CC[C@@]1(C(=O)NCc2ccccc2)N=C(c2ccc(OCCCO)cc2)O[C@@H]1c1ccccc1N=[N+]=[N-] | 0.127 | 0.852 | 0.071 | 0.942 | 1.44 | 1.74 | 1.27 | 0.206 (inactive) | 1.31 | 0.111 | 1.54 | 0.158 (inactive) | 0.178 (inactive) | 2.21 (inactive) | 3.55 | 0.266 (inactive) | 0.252 | 0.8 | 1.09 | 0.006
8 | CC(C)N1C(=O)[C@@]2(Cc3ccccc31)c1ccccc1C(=O)N(C1CCCCC1)[C@H]2c1ccc(CO)cc1 | -0.302 | -0.0937 | -0.132 | 0.397 | 0.184 | 0.452 | 1.24 | 0.0117 (inactive) | -0.123 | -0.296 | 1.56 | -0.0915 (inactive) | -0.34 (inactive) | -2.58 (inactive) | 2.01 | -1.61 (inactive) | -0.132 | 0.79 | 0.79 | 0.0117
9 | CC(C)OC(=O)C=C1C[C@@H](c2ccccc2C(F)(F)F)O[C@@H](c2ccccc2C(F)(F)F)O1 | -0.173 | -0.11 | -0.0924 | -0.443 | 0.647 | 0.113 | -0.0471 | 0.009 (inactive) | 0.2 | -0.0994 | 0.494 | -0.317 (inactive) | 1.17 (inactive) | 1.38 (inactive) | 0.675 | -0.952 (inactive) | -0.145 | 0.134 | 0.266 | -0.0776
10 | COc1cc2c(cc1O)C(C1CC1)N(Cc1cc3c(cc1Br)OCO3)CC2 (stereo not given) | 0.423 | 0.97 | -0.119 | -0.974 | -0.695 | 0.502 | 1.02 | 1.21 (inactive) | -0.734 | -0.394 | -0.221 | 0.19 (inactive) | -3.12 (inactive) | -0.24 (inactive) | 1.61 | -1.91 (inactive) | -0.209 | -0.774 | -0.346 | -0.363
